Assay results reported in PubChem BioAssay AID372 (MTDP, 2006).
About 770 (0.77%) of roughly 100,000 compounds were called active. The sample holds actives, similar compounds and a random draw of the others, so the mix is not that of the screen. Unmarked numbers belong to inactive results. Rule as the data show it: active = inhibition above about 50%; inactive = the rest.

biological target: Gag-Pol polyprotein (Human immunodeficiency virus type 1 group M subtype B (isolate HXB2)) (UniProt P04585); experiment: RNase H inhibition, HIV 1 Gag Pol polyprotein, FRET biochemical assay, screening (AID 372); settings: HIV-1 RT RNase H, FRET RNA/DNA substrate fluorescence; at 10 µM; stronger effect = higher value

SMILES | inhibition
OCCNCCCOc1cc(Cl)ccc1Cl | 8%
CC(=O)Nc1ccc(NC(=S)NC(=O)c2cccc(Br)c2)cc1 | 0%
COc1ccc(/C=C2\SC(=NCc3ccccc3)N(Cc3ccccc3)C2=O)cc1C(=O)O | 23%
CC1=NN(C(=O)c2cccc(O)c2)C(O)(c2ccc(Br)cc2)C1 (stereo not drawn) | 8%
O=[N+]([O-])c1ccc(NCCCNS(=O)(=O)c2ccc(Cl)cc2)cc1 | 8%
CC(=O)N1c2ccccc2C(C)=CC1(C)C | 3%
O=C(CCN1C(=O)/C(=C/c2ccccc2Cl)SC1=S)Nc1ccc(-c2ccccc2)cc1 | 16%
COc1ccc(NC(=O)/C(C#N)=C/c2cccc(O)c2)cc1 | 12%
CCOc1ccc(-c2nc3cc(NC(=S)NC(=O)c4ccccc4Br)ccc3o2)cc1 | 20%
CC(=O)Oc1ccc(C(=O)Nc2cccc([N+](=O)[O-])c2C)cc1 | 6%
Cc1cccc(OCC(=O)Nc2ccc3oc(-c4cccc(I)c4)nc3c2)c1 | 22%
COc1cc(NC(=S)NC(=O)c2cccc(Cl)c2)ccc1NC(=O)c1cc2ccccc2o1 | 11%
O=S(=O)(Nc1cccc(C(F)(F)F)c1)c1ccc(F)cc1 | 0%
O=C(COc1ccccc1Br)Nc1ccc(Cl)c(Cl)c1 | 20%
COc1ccc(C(=O)NC(=S)Nc2ccc3oc(-c4ccccc4Cl)nc3c2)cc1OC | 14%
O=C(O)C1Nc2c(cccc2[N+](=O)[O-])C2C=CCC12 (stereo not drawn) | 17%
O=C1C(=O)N(c2cccc([N+](=O)[O-])c2)C(c2ccccc2F)/C1=C(/O)c1ccccc1 (stereo not drawn) | 8%
O=C(O)c1ccc(N2C(=O)CC(N3CCN(Cc4ccc5c(c4)OCO5)CC3)C2=O)cc1 (stereo not drawn) | 12%
CC1=C(C#N)C(c2ccccc2C(F)(F)F)C2=C(CCCC2=O)N1 (stereo not drawn) | 12%
CCCCOC(=O)C1=C(C)NC(=O)NC1c1ccc(Br)cc1 (stereo not drawn) | 23%
Cc1ccc(-c2nc(N/N=C/c3ccccc3Cl)c3ccccc3n2)cc1 | 58% (active)
CCOc1ccc(NC(=S)NC(=O)/C=C/c2ccc(F)cc2)c([N+](=O)[O-])c1 | 84% (active)
CCOC(=O)C1=C(C)NC2=C(C(=O)CC(c3ccc(OC)cc3)C2)C1c1ccccc1OC(C)C (stereo not drawn) | 1%
COc1cc(/C=C2\SC(N)=NC2=O)cc(Br)c1OC(=O)c1cccc2ccccc12 | 35%

SMILES | inhibition
Cc1ccc(NC(=O)c2ccc(Cl)c(Cl)c2)c([N+](=O)[O-])c1 | 1%
Cc1ccc(NC(=O)CSc2nc3ccccc3s2)cc1C | 41%
CC(=O)c1cccc(NC(=O)/C(=C/c2ccc(Br)cc2)NC(=O)c2ccccc2)c1 | 6%
NC1=NC(=O)/C(=C/c2cccc(OS(=O)(=O)c3ccc4ccccc4c3)c2)S1 | 50% (active)
Cn1c(=O)c2c(nc(Sc3nc4ccccc4n3Cc3ccccc3)n2C)n(C)c1=O | 0%
CCOC(=O)c1ccc(NC(=S)NCCO)cc1 | 0%
CCOC(=O)C(=CNc1ccc(F)c(F)c1F)C(=O)OCC | 10%
Cc1c(-c2ccc(/C=N/N=C3/NC(=O)CS3)o2)ccc([N+](=O)[O-])c1C | 45%
Cc1ccc(-c2nc3ncccc3o2)cc1NC(=S)NC(=O)/C=C/c1ccccc1 | 5%
CCc1ccc(C2Nc3ccc4ccccc4c3C3=C2C(=O)CC(C)(C)C3)cc1 (stereo not drawn) | 19%
CCn1c2ccccc2c2cc(NC(=O)COc3ccccc3Cl)ccc21 | 7%
CC(=O)Nc1ccc2nn(-c3ccc(F)cc3)nc2c1 | 4%
CCOC(=O)C1=C(C)NC2=C(C(=O)CC(c3ccc(OC)cc3)C2)C1c1ccc(O)cc1 (stereo not drawn) | 11%
Cc1cc(C=C2C(=O)NC(=S)NC2=O)c(C)n1-c1cccc(Cl)c1 | 28%
Cc1cccc(-c2nc3cc(NC(=O)Cc4ccccc4)ccc3o2)c1 | 12%
CC(=O)C1=C(c2ccccc2)S/C(=C2/C(=S)C(C)(C)N(C(C)=O)c3ccc(C)cc32)S1 | 50% (active)
Oc1[nH]c2ccc(Br)cc2c1N=Nc1ccccn1 | 2%
O=c1[nH]n(-c2ccccc2)c(O)c1/C=C1\C=Nc2ccccc21 | 10%
CC1=C(C)/C(=N\S(=O)(=O)c2ccc(C)cc2)C=C(N2CCOCC2)C1=O | 19%
Cc1cc(Cl)ccc1OCC(=O)Nc1cc(Cl)c(Cl)cc1Cl | 5%
Cc1[nH]n(-c2ccccc2)c(=O)c1N=Nc1ccccc1Br | 5%
Cc1cc(C(=O)Nc2cc(-c3nc4ccccc4s3)ccc2Cl)ccc1[N+](=O)[O-] | 52% (active)
COc1cc(C2/C(=C(\O)c3ccc(C)cc3)C(=O)C(=O)N2CCCC(=O)O)ccc1O (stereo not drawn) | 0%
CCOC(=O)C1=C(C)N=c2s/c(=C\c3ccc(-c4ccc(Cl)c(Cl)c4)o3)c(=O)n2C1c1ccc(OC)c(OC)c1 (stereo not drawn) | 9%

SMILES | inhibition
COc1cccc(C(=O)NCc2ccccc2OC)c1 | 2%
NC1=NC(=O)/C(=C/c2ccc(OC(=O)c3cccc([N+](=O)[O-])c3)cc2)S1 | 51% (active)
COc1cc(/C=N/N2C(=O)C3C4C=CC(C4)C3C2=O)cc(I)c1O (stereo not drawn) | 56% (active)
COc1ccc(N(CC(=O)N2CCCCC2)S(=O)(=O)c2ccccc2[N+](=O)[O-])c(OC)c1 | 2%
Cc1cc(NS(=O)(=O)c2ccc(NC(=O)c3cc(Cl)cc(Cl)c3)cc2)no1 | 0%
CCCOC(=O)C1=C(C)NC2=C(C(=O)CCC2)C1c1cccc(O)c1 (stereo not drawn) | 2%
CC1CCN(C(=O)c2ccc(N(C)S(=O)(=O)c3ccccc3)cc2)CC1 | 51% (active)
Cc1ccc2nc(-c3ccc(NC(=O)Cc4ccc(Cl)cc4)cc3)sc2c1 | 24%
CC(C)COc1ccc(/C=C2\SC(=S)NC2=O)c2ccccc12 | 51% (active)
O=C(/C=C/c1ccc(-c2ccc(Cl)cc2Cl)o1)c1ccccc1 | 13%
Cc1cc(C)cc(-n2c(C)cc(/C=N/NC(=O)c3cccnc3)c2C)c1 | 13%
Clc1ccccc1OCCCn1ccnc1 | 0%
Clc1cccc(OCCCCN2CCOCC2)c1Cl | 55% (active)
Cc1ccccc1Nc1ncc(-c2ccc3ccccc3c2)s1 | 22%
Cc1ccc([N+](=O)[O-])cc1/C=C1/SC(=S)N(c2cccc(C(F)(F)F)c2)C1=O | 5%
Cc1cc(C)c2oc(-c3cccc(NC(=O)c4ccc(Cl)cc4)c3)nc2c1 | 53% (active)
C=CCc1cccc2cc(C(=O)Nc3ccc(NC(C)=O)cc3)c(=O)oc12 | 10%
O=C(COC(=O)c1ccccc1Cl)c1ccc(Cl)cc1Cl | 43%
O=C1/C(=C\c2ccc(O)cc2)SC(=S)N1c1ccc(Cl)cc1 | 36%
Cc1ccc(-c2nc3cc(Cl)cc(Cl)c3o2)cc1NC(=O)c1ccc2c(c1)OCCO2 | 24%
Cc1ccc(-c2n[nH]c(=S)n2/N=C/c2ccc(O)cc2)cc1 | 9%
Cc1ccc(-n2nc3cc(C)c(NC(=O)c4cc(Cl)ccc4Cl)cc3n2)cc1 | 5%
COc1ccc(S(=O)(=O)n2nnc3ccccc32)c2ccccc12 | 55% (active)
Cc1ccc(-c2nc3cc(Cl)ccc3o2)cc1NC(=O)c1cccc(Cl)c1 | 15%

SMILES | inhibition
Cc1nonc1-c1cn2cc(Cl)ccc2n1 | 8%
COc1cccc(C(=O)Nc2ccc(-c3ccc(NC(=O)c4cccc(OC)c4)cc3)cc2)c1 | 2%
COc1ccc(/C=C2\SC(=S)N(CCC(=O)Nc3cc(Cl)ccc3O)C2=O)cc1 | 53% (active)
O=C(COc1cccc(Br)c1)N/N=C/c1ccc(Cl)cc1 | 7%
CCOC(=O)c1ccccc1NC(=O)c1cnn2c1NC(c1ccccc1)CC2C(F)(F)F (stereo not drawn) | 17%
O=C(COc1ccccc1[N+](=O)[O-])Nc1ccc2oc(-c3cccc4ccccc34)nc2c1 | 13%
Cc1ccccc1OCC(=O)Nc1ccc2nn(-c3ccccc3)nc2c1 | 8%
COc1cccc(N2C(=O)NC(=O)/C(=C/c3ccc(OC)c4ccccc34)C2=O)c1 | 31%
CCC(C)c1ccc(NC(=O)Cc2ccccc2OC)cc1 (stereo not drawn) | 52% (active)
CCN1C(=O)/C(=C2\SC(=O)N(Cc3ccccc3)C2=O)c2ccccc21 | 59% (active)
CCCCCOC(=O)C1=C(C)NC(=O)NC1c1ccc(Br)cc1 (stereo not drawn) | 20%
Cc1cccc(C(=O)N2N=C(c3ccc(F)cc3)CC2(O)C(F)(F)F)c1 (stereo not drawn) | 0%
CC(=O)c1cccc(N/C=C\C(=O)c2ccc(Cl)c(Cl)c2)c1 | 10%
O=C(Nc1ccc2c(c1)C(=O)c1ccccc1C2=O)c1ccccc1 | 15%
COc1ccc(OC)c(CN2CCN(Cc3cccc(Br)c3)CC2)c1 | 5%
O=C1NC(=Nc2cccc(Cl)c2Cl)S/C1=C\c1ccc(F)cc1 | 22%
O=C(N/N=C/c1ccccc1[N+](=O)[O-])c1cc(O)cc(O)c1 | 3%
COC(=O)C1=C(C)N(Cc2cccnc2)C(=O)/C1=C\c1ccc(Br)cc1 | 14%
CCOC(=O)C1=C(c2ccccc2)S/C(=C2/C(=S)C(C)(C)N(C(C)=O)c3ccc(C)cc32)S1 | 24%
O=C(Cc1ccc(Cl)cc1)Nc1ccc2oc(-c3ccccc3Cl)nc2c1 | 54% (active)
O=C(N/C(=C/c1cccc(Br)c1)C(=O)N1CCOCC1)c1ccccc1 | 5%
